IL1B secr inh: inhibitors of inflammasome signaling (IL-1 beta secretion) | AID 743279 | THP-1 LPS/ATP IL-1B secretion, AlphaLISA, 16 h; stronger effect = lower value | activity change, % at 57.5 µM | 360,000 compounds, 4.7% hits; in the data active means activity change below about -50%; inconclusive means mostly about -30% to -49%
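Secreted IL-1B measured by AlphaLISA bead assay after 16 h compound exposure of THP-1 cells; compounds (final up to 57.5 uM) added 1 h before LPS (250 ng/mL) and ATP (1.25 mM) stimulation; lower signal means less secretion.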
HT1080NT lethal: kills 2HG-producing HT-1080-NT fibrosarcoma cells | HT-1080-NT fibrosarcoma viability, CellTiter-Glo ATP luminescence, 48 h | Potency, µM (highest dose often 46.1 µM), without a hit: top-dose activity, negative = less viability, most hits filed as cytotoxic | 360,000 compounds, 1.6% hits;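 further: NT is the 2HG producing partner of a matched IDH1 knockdown line; potency means the concentration at half of the fitted maximal effect; 0% = DMSO-treated cells and -100% = media-only wells without cells; nearly all actives have a fitted effect of over 55% in size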
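Toxicity toward the 2HG-producing NT line was scored as %Activity, normalised to DMSO and no-cell wells, from CellTiter-Glo luminescence after 48 hours' treatment.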
TDP1 cell noCPT: qHTS for Inhibitors of human tyrosyl-DNA phosphodiesterase 1 (TDP1): qHTS in cells in absence of CPT; AID 686978, 2013; DT40 Tdp1-/- hTDP1 cells, no CPT, ATP luminescence, 48 h; Potency, µM (doses to about 46.2 µM), without a hit: at the highest dose activity change, negative = growth inhibition, usual class: inhibitors; 420,000 compounds, 15% hits; further: potency means the concentration at half of the fitted maximal effect; nearly all actives have a fitted effect of over 55% in size
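Chicken DT40 Tdp1-/- cells stably complemented with human TDP1 were seeded at 400 cells/well with DMSO in place of 20 nM camptothecin. After compound pinning, cells grew at least 48 hr at 37 °C; viability read by CellTiter-Glo luminescence.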
TDP1 cell CPT: DT40-hTDP1 cell growth loss with CPT. chicken DT40 Tdp1-/-;hTDP1 cells + 20 nM CPT, ATP luminescence, 48 h. Potency, µM (highest dose often 46.2 µM), inactives show top-dose activity change, negative = growth inhibition, actives largely listed as inhibitors. 420,000 compounds, 12% hits; further: potency means the concentration at half of the fitted maximal effect; nearly all actives have a fitted effect of over 55% in size
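Chicken DT40 Tdp1-/- cells complemented with human TDP1, 400 cells/well, exposed to compounds plus 20 nM camptothecin for at least 48 h at 37 C; viability read as ATP content by CellTiter-Glo luminescence.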
HT1080 IDH1KD tx: HT-1080 IDH1 knockdown cell toxicity (counter line); HT-1080 IDH1 knockdown viability, ATP luminescence, 48 h; 360,000 compounds, 2% hits; Potency, µM (top dose mostly 46.1 µM), without a hit: at the highest dose activity, negative = toxicity, most hits filed as cytotoxic;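 further: potency means the concentration at half of the fitted maximal effect; 0% = DMSO wells and -100% = cell-free medium wells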
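Viability of IDH1-knockdown HT-1080 fibrosarcoma cells was assessed by CellTiter-Glo after 48 h at 37 °C with titrated compound; concentration-effect curves were classified by fit quality and response size.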
The depositor's hits bear a star; ? = inconclusive; . = no result given; [ ] = dose if it differs, or a comment. Shown are actives, neighbours in structure and some others; about 19% of the full set was active somewhere. Unless noted, the call rests on the fitted dose curve; in most records, active means well fitted curve in the direction sought with a large enough effect; inconclusive means small, poorly fitted or top-dose-only effect, or another doubt; inactive means no such curve, though single readings can be large; an effect the other way counts as inactive or inconclusive. Unless noted, on the % scale 0 is the no-effect control and ±100 the full control effect.

SMILES	IL1B secr inh	HT1080NT lethal	TDP1 cell noCPT	TDP1 cell CPT	HT1080 IDH1KD tx
O=C(c1cccc(F)c1)N1CCC[C@@]2(CCN(c3cccc(-c4ccccc4)c3)C2)C1	.	.	21µM*	21µM*	.
CN(Cc1ccccc1F)c1nc(-c2cccnc2)nc2ccccc12	-76*	-7%	?	21µM*	-6%
COc1ccc(Cl)cc1NC(=O)c1cc(-c2ccccc2O)n[nH]1	-12	-2%	15µM*	?	-3%
COc1cccc(CNC(=O)c2cnn(-c3ncc4c(n3)-c3ccccc3CCC4)c2C)c1OC	.	.	-22%	?	.
COc1ccc(-c2nc3ccc(C(=O)NCc4ccccc4)cc3nc2-c2ccc(OC)cc2)cc1	.	.	15µM*	?	.
Cc1ccc2c(c1)c1c3n2CCN(C(=O)c2cccc(C(F)(F)F)c2)C3CCC1 (centres undefined)	.	.	23µM*	?	.
O=C(CSc1nc2ccccc2c2nc3ccccc3n12)NCc1ccco1	-4	-22%	23µM*	26µM*	-21%
CNc1nc(-c2ccccc2C)nc2ccccc12	.	.	-20%	?	.
O=C(CCl)Nc1ccccc1Sc1ccc(Cl)cc1	-100*	?	?	21µM*	?
CC(C)N(C(=O)CSc1nc2ccc(Cl)cc2[nH]1)c1ccccc1	.	.	23µM*	?	.
CN(C)S(=O)(=O)c1ccc2nnn(OCC(=O)NC34CC5CC(CC(C5)C3)C4)c2c1	13	1%	26µM*	?	1%
O=C(CSc1nc(-c2ccccc2)cc(C(F)(F)F)n1)N1CCOCC1	-19	4%	-24%	0%	1%
C[C@@H]1CN([C@H](C)CO)C(=O)c2cc(NC(=O)Nc3ccc(F)cc3)ccc2O[C@H]1CN(C)C(=O)Nc1ccc(C(F)(F)F)cc1	-72*	-19%	21µM*	16µM*	?
CN(Cc1ccccc1)c1ncnc2[nH]ncc12	15	-18%	-25%	?	-9%
Cc1ccc(-c2cc(C(F)F)n3ncc(C(=O)Nc4cn(C)nc4C)c3n2)cc1	-11	17%	?	-19%	18%
Cc1ccc(CNC(=O)c2cc(=O)c3ccc(C)cc3o2)cc1	16	-15%	-6%	?	-12%
C/C(N)=C(/C#N)C(=O)CSc1nnc(SCc2ccc(Cl)cc2)s1	-1	-17%	16µM*	13µM*	21µM*
Nc1ccc(N=Nc2ccccc2O)c(N)c1	-25	?	3%	8%	?
O=C(NCc1ccccn1)c1ccc(Cl)c(S(=O)(=O)N2CCCCCC2)c1	5	-5%	?	?	-3%
O=C(Nc1nc(-c2ccccc2)cs1)c1ccc(Br)o1	-9	-5%	?	?	-2%
Cc1cc(C)cc(CC(Cc2nc3ccccc3[nH]2)c2nc3ccccc3[nH]2)c1 (centres undefined)	-69*	18µM*	26µM*	?	?
O=C(c1cccnc1)C1CCCN(Cc2ccc3c(c2)CN(C(=O)c2cnccn2)CCO3)C1 (centres undefined)	.	.	-17%	24%[9.04 µM]	.
CC(C)OC(=O)C(C(=O)C(F)(F)F)c1cc(NS(=O)(=O)c2ccc3c4c(cccc24)C(=O)N3)ccc1O (centres undefined)	.	.	?	12µM*	.
COc1ccc(/C=C2/SC(=O)N(CCC(=O)Nc3ccccc3C(=O)O)C2=S)cc1	0	-3%	7%	-3%	-6%
Cc1nn(-c2ccccc2)c2c1C1(C(=O)N(C)c3ccccc31)C(C#N)=C(N)O2 (centres undefined)	11	2%	?	16µM*	2%
SMILES	IL1B secr inh	HT1080NT lethal	TDP1 cell noCPT	TDP1 cell CPT	HT1080 IDH1KD tx
O=C(CSc1nnc(-c2csc3c2CCCC3)o1)Nc1ccccc1	-50*	-11%	?	?	-3%
CC(C)Cn1c(SCC(=O)N2CCCCC2)nc2ccccc2c1=O	-1	-17%	26µM*	?	-9%
CCN(Cc1ccccc1)S(=O)(=O)c1ccc(C(=O)N(CCCN(C)C)c2nc3ccc(F)cc3s2)cc1	-101*	?	-7%	?	?
Cc1cc(CNC[C@H]2O[C@@H](n3cnc(C(N)=O)n3)[C@H](O)[C@@H]2O)c(C)n1-c1cccnc1	7	2%	-14%	8%	0%
CCCOc1ccc(C(=O)Nc2ccc3c(c2)OCO3)cc1	-2	-4%	13%	3%	?
Cc1cccc(NS(=O)(=O)c2cc(C(=O)OC(C)C(=O)NCc3ccc4c(c3)OCO4)ccc2C)c1 (centres undefined)	0	-11%	16µM*	18µM*	-15%
COc1ccc(CCN2C(=O)CSC2=S)cc1OC	-73*	?	2.6µM*	2.9µM*	23µM*
O=C(NCc1ccc(OC(F)(F)F)cc1)c1cccc2c1C(=O)c1ccc(N3CCC(Cc4ccccc4)CC3)cc1S2(=O)=O	-2	2%	5.2µM*	8.2µM*	8%
COc1cc(CNCCCN2CCOCC2)cc(Br)c1OCc1ccc(Cl)cc1	0	-28%	3.7µM*	3.7µM*	?
Cc1cccc(N(C)S(=O)(=O)c2c(C)noc2C)c1	14	-9%	?	-5%	0%
Cn1cc(Br)c(C(=O)Nc2ncc(Br)s2)n1	3	5%	-26%	-7%	-1%
O=[N+]([O-])c1ccc(C(=S)N2CCN(c3ccc(F)cc3)CC2)cc1	?	1%	?	?	-2%
Clc1cccc[n+]1CCc1ccccc1	.	.	7%	-28%	.
CN(C)Cc1ccccc1CNC(=O)c1ccc(Cl)c(S(=O)(=O)NC2CC2)c1	10	1%	-14%	1%	-1%
COc1ccc(-c2c(-c3cccc(C)c3)oc3ccc(-c4ccc5c(c4)OCO5)cc23)cn1	-7	15%	8.2µM*	?	8%
CCOC(=O)c1c(CN2CCN(CCO)CC2)n(-c2ccccc2)c2cc(Br)c(O)cc12	-81*	?	18µM*	?	23µM*

Compound activity: PubChem BioAssay, National Center for Advancing Translational Sciences (NCATS)
